Some of the results follow. Calls of active or inactive are those of the source. Cut-off read from the data, not from the text of the source, unless noted: active = inhibition above about 30%; inactive = the rest.
Experiments:
[1] = target: Nuclear receptor coactivator 3 (Homo sapiens) (UniProt Q9Y6Q9); experiment: NCOA3 GAL4-fusion reporter inhibition – cell-based, luminescence, quadruplicate, confirmation (AID 588792;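 active = mean inhibition over 43.08%, the solvent-only control mean plus 3 SD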;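 note: 0% = DMSO treated cells and 100% = gossypol at 36 µM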); details: HEK293 GAL4-SRC3 luciferase reporter, at 3.6 µM, hits give high values
[2] = system: transactivating tegument protein VP16 (Human herpesvirus 1), Gal4-VP16 luciferase reporter; experiment: repression of VP16-driven luciferase reporter – cell-based, luminescence, high throughput, counter-screen for SRC3 inhibitor project (AID 588794); details: mammalian cells, at 3.6 µM, hits give high values
[3] = target: Nuclear receptor coactivator 1 (Homo sapiens) (UniProt Q15788); experiment: NCOA1 GAL4-fusion reporter inhibition – cell-based, luminescence, quadruplicate, confirmation (AID 588820;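 active = mean inhibition above 46.68%, the untreated control wells mean plus 3 SD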;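 note: 0% = DMSO wells and 100% = gossypol 36 µM treated wells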); details: HEK293 GAL4-SRC1 luciferase reporter, at 3.6 µM, hits give high values
Sequence of Nuclear receptor coactivator 1 (Homo sapiens) (Q15788 whole entry, looked up, the tested form may be a part): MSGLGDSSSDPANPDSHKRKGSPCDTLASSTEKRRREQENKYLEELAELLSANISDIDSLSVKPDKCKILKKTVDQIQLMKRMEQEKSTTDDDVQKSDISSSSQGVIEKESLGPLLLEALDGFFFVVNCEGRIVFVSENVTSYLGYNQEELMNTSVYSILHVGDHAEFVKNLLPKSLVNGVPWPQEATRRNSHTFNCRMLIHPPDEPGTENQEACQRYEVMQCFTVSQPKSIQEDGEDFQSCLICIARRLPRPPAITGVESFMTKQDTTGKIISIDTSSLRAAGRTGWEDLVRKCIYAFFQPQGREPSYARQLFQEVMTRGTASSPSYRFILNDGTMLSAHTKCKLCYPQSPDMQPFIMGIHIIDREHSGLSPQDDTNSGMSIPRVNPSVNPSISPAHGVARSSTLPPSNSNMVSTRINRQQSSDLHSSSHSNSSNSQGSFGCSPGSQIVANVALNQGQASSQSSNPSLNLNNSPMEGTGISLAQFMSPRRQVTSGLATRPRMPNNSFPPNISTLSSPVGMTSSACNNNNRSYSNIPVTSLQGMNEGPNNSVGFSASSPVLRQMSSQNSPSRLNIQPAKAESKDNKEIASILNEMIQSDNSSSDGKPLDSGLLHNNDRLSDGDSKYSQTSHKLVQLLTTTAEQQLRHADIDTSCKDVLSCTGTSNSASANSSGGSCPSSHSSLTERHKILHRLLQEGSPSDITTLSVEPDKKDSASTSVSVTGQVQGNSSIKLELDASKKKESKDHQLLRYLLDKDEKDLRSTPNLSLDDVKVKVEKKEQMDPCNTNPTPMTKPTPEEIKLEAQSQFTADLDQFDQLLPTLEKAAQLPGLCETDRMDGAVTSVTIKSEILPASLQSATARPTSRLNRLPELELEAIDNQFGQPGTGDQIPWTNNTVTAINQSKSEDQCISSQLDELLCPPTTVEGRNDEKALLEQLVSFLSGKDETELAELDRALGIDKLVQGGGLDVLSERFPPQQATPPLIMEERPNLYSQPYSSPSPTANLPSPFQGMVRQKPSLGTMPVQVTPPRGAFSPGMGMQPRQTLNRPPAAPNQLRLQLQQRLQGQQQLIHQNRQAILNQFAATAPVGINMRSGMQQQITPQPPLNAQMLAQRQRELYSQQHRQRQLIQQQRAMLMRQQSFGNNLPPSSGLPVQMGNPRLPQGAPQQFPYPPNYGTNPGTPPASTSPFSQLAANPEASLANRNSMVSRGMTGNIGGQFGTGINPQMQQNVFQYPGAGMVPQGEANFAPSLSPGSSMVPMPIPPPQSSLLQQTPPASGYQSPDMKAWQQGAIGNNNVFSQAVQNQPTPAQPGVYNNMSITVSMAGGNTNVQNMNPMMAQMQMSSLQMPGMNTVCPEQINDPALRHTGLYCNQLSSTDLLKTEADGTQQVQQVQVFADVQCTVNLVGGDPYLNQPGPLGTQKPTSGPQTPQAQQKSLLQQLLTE

[4] = repression of VP16-driven luciferase reporter – cell-based, luminescence, high throughput, counter-screen for SRC1 inhibitor project (AID 588824; in the data active = inhibition above about 25%); details: cell-based VP16 transactivation luciferase luminescence; at 3.6 µM; hits give high values
[5] = system: transactivating tegument protein VP16 (Human herpesvirus 1); experiment: compounds suppressing VP16-driven luciferase signal – cell-based, luminescence, single concentration, counter-screen for SRC2 inhibitor project (AID 652007; in the data active = inhibition above about 36%); details: cell-based VP16 transactivation luciferase reporter, at 8.9 µM, hits give high values
[6] = target: Nuclear receptor coactivator 2 (Homo sapiens) (UniProt Q15596); experiment: inhibition of GAL4-SRC2 driven luciferase expression – cell-based, luminescence, HEK293, triplicate, confirmation (AID 652008;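 active = mean inhibition above 46.5%, the solvent-only control mean plus 3 SD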;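 note: 0% = DMSO-treated cells and 100% = Gossypol at 36 µM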); details: HEK293 GAL4-SRC2 luciferase reporter, at 8.9 µM, hits give high values
Sequence of Nuclear receptor coactivator 2 (Homo sapiens) (Q15596 whole entry, looked up, the tested form may be a part): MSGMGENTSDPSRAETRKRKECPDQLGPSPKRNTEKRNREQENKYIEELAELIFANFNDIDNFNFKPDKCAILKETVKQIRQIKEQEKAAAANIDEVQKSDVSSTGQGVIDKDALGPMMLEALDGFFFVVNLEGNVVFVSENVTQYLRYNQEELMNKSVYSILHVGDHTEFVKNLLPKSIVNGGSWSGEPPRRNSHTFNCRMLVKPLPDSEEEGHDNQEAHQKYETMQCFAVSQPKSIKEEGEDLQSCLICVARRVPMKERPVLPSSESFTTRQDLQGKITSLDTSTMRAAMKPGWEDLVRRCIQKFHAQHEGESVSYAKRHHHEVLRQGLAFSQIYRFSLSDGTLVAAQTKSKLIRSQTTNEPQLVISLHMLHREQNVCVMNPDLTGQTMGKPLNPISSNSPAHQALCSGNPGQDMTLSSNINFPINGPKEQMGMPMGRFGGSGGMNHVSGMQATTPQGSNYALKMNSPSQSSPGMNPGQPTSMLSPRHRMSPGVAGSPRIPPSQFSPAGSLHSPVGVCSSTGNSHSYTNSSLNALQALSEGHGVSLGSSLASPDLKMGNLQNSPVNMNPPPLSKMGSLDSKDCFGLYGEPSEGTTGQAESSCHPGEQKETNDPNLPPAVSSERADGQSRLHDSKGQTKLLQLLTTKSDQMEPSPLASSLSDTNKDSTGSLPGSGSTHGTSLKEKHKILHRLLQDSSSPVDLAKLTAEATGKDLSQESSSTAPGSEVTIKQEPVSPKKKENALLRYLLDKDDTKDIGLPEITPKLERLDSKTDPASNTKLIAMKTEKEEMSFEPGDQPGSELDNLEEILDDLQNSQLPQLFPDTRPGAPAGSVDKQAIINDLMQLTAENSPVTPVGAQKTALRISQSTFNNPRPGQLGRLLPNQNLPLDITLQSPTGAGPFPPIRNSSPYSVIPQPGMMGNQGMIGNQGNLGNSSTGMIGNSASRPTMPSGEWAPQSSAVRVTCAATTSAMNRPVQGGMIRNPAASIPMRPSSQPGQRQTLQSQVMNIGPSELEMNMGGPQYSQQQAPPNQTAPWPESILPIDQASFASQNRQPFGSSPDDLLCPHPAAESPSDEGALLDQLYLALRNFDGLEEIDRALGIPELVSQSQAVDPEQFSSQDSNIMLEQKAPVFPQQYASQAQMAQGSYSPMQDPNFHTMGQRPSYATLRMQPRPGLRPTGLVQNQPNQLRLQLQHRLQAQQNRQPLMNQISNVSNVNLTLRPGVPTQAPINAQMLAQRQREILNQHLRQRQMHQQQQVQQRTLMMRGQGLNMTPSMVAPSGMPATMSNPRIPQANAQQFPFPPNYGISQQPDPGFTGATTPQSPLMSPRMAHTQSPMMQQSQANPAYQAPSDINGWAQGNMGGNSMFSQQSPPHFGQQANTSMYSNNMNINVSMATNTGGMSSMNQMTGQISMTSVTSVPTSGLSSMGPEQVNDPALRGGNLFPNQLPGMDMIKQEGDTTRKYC

[7] = StAR promoter reporter inhibitors, counter-screen for LRH-1 inverse agonist project, cell-based, luminescence, high throughput (AID 651611; in the data active = inhibition above about 28%); details: StAR promoter luciferase reporter counterscreen, at 3.6 µM, hits give high values
[8] = target: Nuclear receptor subfamily 5 group A member 2 (Homo sapiens) (UniProt O00482); experiment: NR5A2 activity suppression in reporter cells – cell-based, luminescence, confirmation (AID 651613; in the data active = inhibition above about 42%;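 note: HEK293T cells co-transfected with LRH-1 and StAR promoter luciferase reporter; 0% = vehicle wells and 100% = parental cells lacking receptor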); details: cell-based LRH-1 luciferase reporter, inverse agonism; at 3.6 µM; hits give high values
Sequence of Nuclear receptor subfamily 5 group A member 2 (Homo sapiens) (O00482 whole entry, looked up): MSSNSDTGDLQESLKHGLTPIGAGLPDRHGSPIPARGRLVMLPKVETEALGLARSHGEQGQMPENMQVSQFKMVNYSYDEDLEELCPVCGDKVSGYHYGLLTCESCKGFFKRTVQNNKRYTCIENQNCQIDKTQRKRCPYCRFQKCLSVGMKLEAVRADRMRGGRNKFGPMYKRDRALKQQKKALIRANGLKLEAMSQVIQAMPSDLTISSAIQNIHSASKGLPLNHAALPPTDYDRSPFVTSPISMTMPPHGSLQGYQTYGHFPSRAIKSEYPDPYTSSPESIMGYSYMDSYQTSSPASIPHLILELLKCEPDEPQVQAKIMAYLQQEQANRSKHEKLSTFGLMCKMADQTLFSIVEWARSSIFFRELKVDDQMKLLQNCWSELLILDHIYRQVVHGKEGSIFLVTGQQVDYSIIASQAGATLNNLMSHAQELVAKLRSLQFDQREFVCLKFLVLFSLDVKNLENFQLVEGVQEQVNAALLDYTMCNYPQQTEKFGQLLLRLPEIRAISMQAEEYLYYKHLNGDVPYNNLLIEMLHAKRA

[9] = target: Steroidogenic factor 1 (Homo sapiens) (UniProt Q13285); experiment: inverse agonism at SF1 nuclear receptor – cell-based, luminescence, high throughput, counter-screen for LRH-1 inverse agonist project (AID 651614; in the data active = inhibition above about 44%;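 note: cells cotransfected with StAR promoter reporter and SF1 expression vector; 0% = vehicle on cells with receptor and 100% = vehicle on cells lacking receptor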); details: cell-based SF1 luciferase reporter, at 3.6 µM, hits give high values
Sequence of Steroidogenic factor 1 (Homo sapiens) (Q13285 whole entry, looked up, the tested form may be a part): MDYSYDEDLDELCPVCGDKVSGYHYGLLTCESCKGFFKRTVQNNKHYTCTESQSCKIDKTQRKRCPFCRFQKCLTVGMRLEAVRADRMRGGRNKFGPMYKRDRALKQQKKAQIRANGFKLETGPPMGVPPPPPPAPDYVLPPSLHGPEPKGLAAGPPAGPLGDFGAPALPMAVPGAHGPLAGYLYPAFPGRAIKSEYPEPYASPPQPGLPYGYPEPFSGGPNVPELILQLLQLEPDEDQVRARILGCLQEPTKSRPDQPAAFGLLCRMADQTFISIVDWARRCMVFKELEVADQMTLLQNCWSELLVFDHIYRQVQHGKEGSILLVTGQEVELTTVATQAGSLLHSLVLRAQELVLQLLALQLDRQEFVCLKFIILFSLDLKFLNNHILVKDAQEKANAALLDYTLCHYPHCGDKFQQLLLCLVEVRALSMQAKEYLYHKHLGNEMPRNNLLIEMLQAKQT

[10] = compounds suppressing VP16-driven luciferase signal – cell-based, luminescence, high throughput, counter-screen for LRH-1 inverse agonist project (AID 651615; in the data active = inhibition above about 33%); details: Gal4-VP16 luciferase reporter cells, at 3.6 µM, hits give high values
[11] = VP16-driven transactivation reporter suppression – cell-based, luminescence, HEK293, counter-screen for COUP-TFII antagonist project (AID 687007; in the data active = inhibition above about 13%); details: HEK293 Gal4-VP16 luciferase reporter, at 8.5 µM, hits give high values
[12] = target: COUP transcription factor 2 (Homo sapiens) (UniProt P24468); experiment: retest of COUP-TFII reporter suppressors – cell-based, luciferase reporter, HEK293, triplicate, confirmation (AID 687008;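 active = mean inhibition over three repeats above a set limit taken from the earlier primary screen, cut at about 38% in these data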;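 note: 100% = cells given the luciferase reporter alone without the COUP-TF2 vector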); details: HEK293 NGFI-A luciferase reporter, luminescence; at 8.5 µM; hits give high values
Sequence of COUP transcription factor 2 (Homo sapiens) (P24468 whole entry, looked up): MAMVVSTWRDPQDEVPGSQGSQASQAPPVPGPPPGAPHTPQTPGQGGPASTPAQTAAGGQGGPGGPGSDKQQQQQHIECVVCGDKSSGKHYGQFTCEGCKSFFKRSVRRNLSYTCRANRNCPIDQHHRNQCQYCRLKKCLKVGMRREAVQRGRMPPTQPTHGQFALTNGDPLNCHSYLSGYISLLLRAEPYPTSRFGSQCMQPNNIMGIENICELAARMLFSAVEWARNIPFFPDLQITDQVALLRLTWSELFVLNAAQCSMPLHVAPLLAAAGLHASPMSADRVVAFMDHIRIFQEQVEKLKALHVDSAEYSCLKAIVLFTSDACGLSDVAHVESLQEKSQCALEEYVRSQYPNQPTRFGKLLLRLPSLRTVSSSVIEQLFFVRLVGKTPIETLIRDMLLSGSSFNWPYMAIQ

Measured: inhibition

CCOc1ccc(/C=C2\SC(=S)N(CCC(=O)O)C2=O)cc1
active: [6] 84.6%
inactive: [1] 29% | [2] -33.1% | [3] 39.5% | [4] -38.8% | [5] -7.9%

Nc1ccc2c(c1)OC1(CCCC1)O2
inactive: [1] 10.9% | [2] 4.56% | [3] -18.7% | [4] 15.4% | [5] -13% | [6] 45.4%

COc1ccc(/C=C2\SC(=S)N(CCCC(=O)N3CCCCC3CCO)C2=O)cc1 (centres undefined)
inactive: [1] 20.9% | [2] 17.1% | [3] 4.91% | [4] 13.6%
active: [5] 61% | [6] 65.9%

CC1(C)CC(N2CCN(C(c3ccccc3)c3ccccc3)CC2)=CC(=[N+]2CCCCC2)C1
active: [1] 91% | [2] 87.8% | [3] 69.5% | [4] 87.8% | [7] 80.6% | [8] 110% | [9] 94.8% | [10] 94.7% | [11] 24.1% | [12] 86.3%

Nc1ncc([N+](=O)[O-])c(N2CCCCCC2)n1
inactive: [5] 4.49%
active: [1] 76.5% | [2] 50.2% | [3] 67.5% | [4] 51.2% | [6] 57.3%

CC1CCc2nc(NC(=O)C3COc4ccccc4O3)sc2C1 (centres undefined)
inactive: [1] 9.01% | [2] -11.5% | [3] -134% | [4] -51.9% | [5] -16.9% | [6] 36.4%

COc1cc([C@@H]2c3cc4c(cc3[C@@H](O[C@@H]3O[C@@H]5CO[C@@H](C)O[C@H]5[C@H](O)[C@H]3O)[C@H]3COC(=O)[C@H]23)OCO4)cc(OC)c1O
active: [1] 64.4% | [3] 62.5% | [8] 69.3% | [9] 44.6%
inactive: [2] 8.66% | [4] 6.22%

Cc1ccc(/C=C2\SC(=S)N(CCCC(=O)NNC(=O)c3ccccc3O)C2=O)cc1
active: [1] 73.3% | [2] 53.6% | [3] 74.7% | [4] 58.3% | [5] 92.8% | [6] 95.4%

O=c1ccc2ccccc2c2ccccc12
active: [1] 73.2% | [2] 70.8% | [3] 58.7% | [4] 70% | [7] 76.7% | [8] 93.6% | [9] 90.3% | [10] 88.1% | [5] 68.3% | [6] 84.5%

O[C@@H]1[C@@H](O)C=C2CCN3Cc4cc5c(cc4[C@H]1C23)OCO5 (some centres undefined)
active: [1] 84.3% | [2] 77.5% | [3] 48.1% | [4] 76.7% | [8] 105% | [9] 93.4%
inactive: [5] 15.7% | [6] -13.8%

CN(C)c1ccc(/C=C/c2nc3ccccc3s2)cc1
active: [5] 77.1% | [6] 84%
inactive: [1] 30.4% | [2] 28.4% | [3] 18.7% | [4] 12.9%

COCCNc1nc(Oc2cncc(Cl)c2)c2sccc2n1
active: [2] 29.7% | [4] 32.8%
inactive: [1] 42.1% | [3] 44.3% | [5] 16.6% | [6] 45.5%

CCc1ccc(-c2nc(CSCC(=O)NCc3ccco3)c(C)o2)cc1
active: [5] 41.4% | [6] 70.5%
inactive: [1] 33.8% | [2] 27.9% | [3] 33.9% | [4] 24.5%

OCCN1CCN(c2ncnc3ccc(Br)cc23)CC1
active: [1] 68.8% | [2] 41.1% | [3] 65.8% | [4] 44.5%
inactive: [5] 2.48% | [6] 36%

O=C(CCl)NC(Cc1ccccc1)c1ccccc1 (centres undefined)
active: [1] 52.5% | [6] 47.5%
inactive: [2] 14.2% | [3] 24.6% | [4] 6.41% | [5] 32.8%

OCCN(CCO)CC(O)COc1ccc(C23CC4CC(CC(C4)C2)C3)cc1 (centres undefined)
inactive: [1] 23.8% | [2] 18.7% | [3] 15.1% | [4] 8.76%
active: [5] 61.9% | [6] 81.9%

CCCCN1C=CC(=C2C(=O)c3ccccc3C2=O)C=C1
inactive: [1] 41.5% | [2] 23.1% | [3] -41.3% | [4] 14.1%
active: [5] 51% | [6] 73.1%

CCC(=O)NC(c1ccc(C)cc1)c1ccc2cccnc2c1O (centres undefined)
active: [1] 55.7% | [2] 38.1% | [4] 53.4%
inactive: [3] 45.3% | [5] -3.42% | [6] 24.4%

COC(=O)c1cccc2c1-c1ccccc1/C2=N/O
inactive: [2] 24.4% | [3] 34.5% | [4] 25.2% | [5] 21.1% | [6] 42.4%
active: [1] 50.9%
